Records with an inconclusive call do not appear. Active and inactive are the calls of the source. Unless noted, calls come from the whole dose curve; as a rule, active = well fitted curve in the direction sought with a large enough effect; inconclusive = small, poorly fitted or top-dose-only effect, or another doubt; inactive = no such curve, though single readings can be large; an effect the other way counts as inactive or inconclusive.
What was measured:
[1] = Cell Viability - BJ (AID 421; calls by dose curve;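 note: potency is the fitted concentration of half-maximal effect; cells exposed to compound for 40 hours at 37 °C before readout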); conditions: BJ fibroblast viability, qHTS
Method in brief: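 Quantitative HTS: ATP depletion in BJ cells after 40 hr compound exposure in complete culture medium, detected with CellTiter-Glo; AC50 from standard Hill fits.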

[2] = Cell Viability - Jurkat (AID 426;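 active = dose-dependent loss of cell ATP signal giving a full or clear fitted curve, ranked by lower potency value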;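 note: potency is the fitted concentration of half-maximal effect; cells exposed to compound for 40 hours at 37 °C before ATP read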); conditions: qHTS
Method in brief: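 Cytotoxicity was scored as loss of cellular ATP, measured by luciferase-based luminescence, in Jurkat clone E6-1 cells after 40 h compound treatment; tamoxifen and doxorubicin served as positive controls.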

[3] = Cell Viability - Hek293 (AID 427;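 active = compounds whose dose-response curve shows a full or clear partial loss of cell viability, called from curve shape rather than a numeric limit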;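 note: potency is the fitted concentration of half-maximal effect; cells exposed to compound for 40 hours at 37 °C before reading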); conditions: qHTS
Method in brief: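 AC50 values derive from Hill-modelled concentration-response of ATP-based luminescence, normalized between DMSO-only and 100 uM tamoxifen controls. Cells were exposed in complete culture medium for 40 hr at 37 °C before detection.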

[4] = Cell Viability - MRC5 (AID 434; calls by dose curve;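 note: potency is the fitted concentration of half-maximal effect; cells exposed to compound for 40 hours at 37 °C; potency reflects cytotoxicity seen as loss of intracellular ATP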); conditions: MRC5 lung fibroblast viability, qHTS
Method in brief: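 ATP luminescence read-out (CellTiter-Glo, 20 min RT) after 40 hr, 37 °C compound exposure of 1500 MRC5 cells/well. Data normalized to DMSO (basal) and 100 uM tamoxifen (100% inhibition); AC50 from standard Hill equation.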

[5] = Cell Viability - SK-N-SH (AID 435; calls by dose curve;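 note: potency is the fitted concentration of half-maximal effect; compound exposure lasted 40 h at 37 °C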); conditions: SK-N-SH neuroblastoma cell viability qHTS
Method in brief: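 Cells seeded at 1500 per well and incubated 5 hr at 37 °C. Compound added, then 40 hr at 37 °C. CellTiter-Glo added, 20 min at room temperature, luminescence read.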

[6] = molecular target: Mitogen-activated protein kinase 10 (Mus musculus) (UniProt Q61831); test: JNK3 AlphaScreen Assay (AID 530; active = well fitted curve in either direction with a large enough effect, not every such curve was filed as active;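 note: kinase came from lysate of stimulated human HepG2 cells; signal reports phosphorylation of biotinylated GST-cJun 1-79 at Ser73 with 10 µM ATP; % is set by controls: 0 for no effect and ±100 for the full control effect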)
Method in brief: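 HepG2 lysate (IL-1b/TNFa pre-activated) + biotin-GST-cJun 1-79 + anti-pSer73 cJun; cpd titration, 15 min RT; ATP 10 uM start; Tris pH 7.6, MgCl2, DTT, vanadate; beads in EDTA buffer; AlphaScreen.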

[7] = Cell Viability - N2a (AID 540); conditions: N2a mouse neuroblastoma cell viability; activity change, negative = cytotoxicity: at 92.2 µM (top of the series);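 note: cells exposed to compound for 40 h at 37 °C; plate controls were DMSO alone for no effect and tamoxifen control for full effect; nearly all actives have a fitted effect of over 45% in size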
Method in brief: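 In this qHTS cytotoxicity screen, ATP-dependent luciferase luminescence reports viable N2a cells after a 40 hr compound exposure in complete culture medium. Potencies are AC50 values from standard Hill equation fits.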

[8] = Cell Viability - HUV-EC-C (AID 542);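 note: cells exposed to compound for 40 hours; % is set by controls: 0 for no effect and ±100 for the full control effect; nearly all actives have a fitted effect of over 35% in size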
Method in brief: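 Concentration-dependent ATP loss in HUV-EC-C cells is the measure. Exposure lasts 40 hr at 37 °C; luminescence follows CellTiter-Glo addition, and Hill fits give AC50.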

[9] = Cell Viability - H-4-II-E (AID 543);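 note: cells exposed to compound for 40 hours; % is set by controls: 0 for no effect and ±100 for the full control effect; nearly all actives have a fitted effect of over 35% in size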
Method in brief: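 AC50 from Hill-modelled qHTS concentration-response curves. H-4-II-E rat hepatoma cells in complete medium, 40 hr exposure at 37 °C, viability by CellTiter-Glo ATP luminescence.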

[10] = Cell Viability - SH-SY5Y (AID 544);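 note: cells exposed to compound for 40 hours; nearly all actives have a fitted effect of over 55% in size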
Method in brief: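 Quantitative HTS in SH-SY5Y neuroblastoma cells, 40 hr treatment at 37 °C, ATP content by luciferase luminescence; AC50 from Hill fits.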

[11] = Cell Viability - Renal Proximal Tubule (AID 545); conditions: renal proximal tubule cells viability, primary cells of rat origin; at 91.7 µM (top of the series);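 note: cells exposed to compound for 40 hours; nearly all actives have a fitted effect of over 40% in size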
Method in brief: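 Cytotoxicity is scored as a concentration-dependent drop in cellular ATP in primary rat renal proximal tubule cells exposed for 40 hr. AC50 derives from Hill modelling.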

[12] = Cellular Toxicity (caspase-3) HepG2 (AID 654);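 note: cells exposed to compound for 16 hours before reading; 0% = DMSO alone and 100% = caspase signal from 100 µM tamoxifen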
Method in brief: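 Concentration-response AC50 values reflect caspase-3/7 induction in HepG2 cells after 16 hours of compound exposure, quantified by luminescence from liberated aminoluciferin and referenced to 100 uM tamoxifen as full stimulation.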

[13] = Cellular Toxicity (caspase-3) Jurkat (AID 655); conditions: Jurkat caspase-3 activation, luminescence, DMSO = 0%, tamoxifen = 100%; at 92.2 µM (top of the series);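 note: cells exposed to compound for 16 h at 37 °C before reading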
Method in brief: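 Caspase 3/7 activation is scored as increased luminescence in Jurkat cells cultured with compound for 16 hours in complete medium. AC50 values come from Hill fits of qHTS concentration-response data normalized to DMSO and 100 uM tamoxifen controls.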

[14] = Cellular Toxicity (caspase-3) HUV-EC-C (AID 656)
Method in brief: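 Read-out: luminescence proportional to caspase 3/7 activity, measured 20 min after adding Caspase-Glo 3/7 reagent. Cells (HUV-EC-C) had received compound for 16 hr at 37°C. Increases relative to DMSO and 100 uM tamoxifen gave concentration-response AC50 values.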

[15] = Cellular Toxicity (caspase-3) SHSY5Y (AID 657)
Method in brief: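 Cells plated and incubated 5 h at 37 °C, dosed over a concentration range, incubated 16 h, then given Caspase-Glo 3/7 reagent for 1 h at room temperature before luminescence reading. Staurosporine (10 uM) defined full stimulation.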

[16] = Cellular Toxicity (caspase-3) BJ (AID 658);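 note: 0% = DMSO basal and 100% = 10 µM staurosporine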
Method in brief: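 qHTS, BJ fibroblasts, 1000 cells/well; 5 hr preincubation, 16 hr compound, 37 °C; Caspase-Glo 3/7 reagent, 1 hr RT; luminescence. DMSO = 0%, 10 uM staurosporine = 100%. Hill-equation AC50.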

[17] = Cellular Toxicity (caspase-3) MRC-5 (AID 659);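 note: 0% = DMSO basal and 100% = 10 µM staurosporine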
Method in brief: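 MRC-5 fibroblasts, 1500/well; 16 h cpd, 37 °C; Caspase-Glo 3/7, 1 h RT; lumi read. Norm: DMSO = 0%, 10 uM staurosporine = 100%. Hill-fit AC50 from qHTS conc-response.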

[18] = Cellular Toxicity (caspase-3) Mesangial (AID 660);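 note: cells exposed to compound for 16 h before the caspase read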
Method in brief: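 AC50 values come from Hill-equation fits of caspase 3/7 activation, measured as Caspase-Glo luminescence in human glomerular mesangial cells exposed to compound for 16 h at 37 °C; 100% set by 100 uM tamoxifen.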

[19] = Cellular Toxicity (caspase-3) H-4-II-E (AID 663); conditions: Potency: caspase-3 activation;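 note: cells exposed to compound for 16 hr before readout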
Method in brief: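 H-4-II-E rat hepatoma, 1500 cells/well, 5 hr settle at 37 °C; compound 16 hr, 37 °C, complete medium; Caspase-Glo 3/7, 20 min RT; luminescence. DMSO = 0%, 100 uM tamoxifen = 100%; Hill-equation AC50.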

[20] = Cellular Toxicity (caspase-3) Hek293 (AID 664);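 note: cells exposed to compound for 16 h at 37 °C before readout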
Method in brief: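 Apoptosis readout: Caspase-Glo 3/7 signal in human HEK293 cells following 16-hour compound incubation. Responses scaled between DMSO baseline and 100 uM tamoxifen.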

[21] = Cellular Toxicity (caspase-3) N2a (AID 665);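 note: compound exposure lasted 16 h at 37 °C before readout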
Method in brief: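 Concentration-response qHTS: compound-induced caspase-3/7 luminescence in N2a cells (16 h, 37 °C), relative to DMSO and 10 uM staurosporine controls; AC50 obtained using the standard Hill equation.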

[22] = Cellular Toxicity (caspase-3) NIH 3T3 (AID 666);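 note: caspase signal read after 16 h compound exposure; 0% = DMSO basal and 100% = 100 µM tamoxifen stimulation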
Method in brief: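 Activity: caspase-3/7 induction, NIH 3T3 cells, 16 hr treatment at 37°C, luminescent Caspase-Glo detection; AC50 via Hill equation.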

[23] = Cellular Toxicity (caspase-3) Renal Proximal Tubule (AID 667);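 note: cells exposed to compound for 16 hours at 37 °C before detection; 0% = DMSO basal and 100% = 10 µM staurosporine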
Method in brief: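 In qHTS format, rat primary proximal tubule cells seeded at 1000 per well are exposed to compounds for 16 hours at 37 °C. An increase in Caspase-Glo 3/7 luminescence indicates caspase activation.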

[24] = molecular target: Cytochrome P450 3A4 (Homo sapiens) (UniProt P08684); test: qHTS Assay for Inhibitors and Substrates of Cytochrome P450 3A4 (AID 884); note: % is set by controls: 0 for no effect and ±100 for the full control effect; nearly all actives have a fitted effect of over 50% in size
Method in brief: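 Luminescent readout of luciferin produced by CYP3A4 (20 nM) dealkylation of Luciferin-PPXE, 25 uM (its KM). NADPH-driven reaction ran 60 min at RT after 10 min compound preincubation; data scaled to 57 uM ketoconazole as 100% inhibition.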

Sequence of Cytochrome P450 3A4 (Homo sapiens) (P08684 whole entry, looked up): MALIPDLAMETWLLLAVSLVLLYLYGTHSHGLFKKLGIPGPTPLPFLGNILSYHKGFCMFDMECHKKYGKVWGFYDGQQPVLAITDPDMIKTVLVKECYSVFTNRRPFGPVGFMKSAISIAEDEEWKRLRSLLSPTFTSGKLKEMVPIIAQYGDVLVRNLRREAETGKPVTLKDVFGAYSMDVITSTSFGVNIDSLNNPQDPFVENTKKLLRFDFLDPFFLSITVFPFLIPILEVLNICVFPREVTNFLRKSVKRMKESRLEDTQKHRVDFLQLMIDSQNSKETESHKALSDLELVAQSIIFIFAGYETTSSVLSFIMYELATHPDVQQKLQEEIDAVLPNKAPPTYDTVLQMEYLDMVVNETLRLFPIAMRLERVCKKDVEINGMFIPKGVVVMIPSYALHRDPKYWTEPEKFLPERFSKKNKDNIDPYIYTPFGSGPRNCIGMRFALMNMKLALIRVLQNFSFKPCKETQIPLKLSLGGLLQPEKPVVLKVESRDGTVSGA

C=CCc1ccc(OC)c(OC)c1
inactive: Potency [1] > 92 µM | Potency [2] > 92 µM | Potency [3] > 92 µM | Potency [4] > 92 µM | Potency [5] > 92 µM | Potency [6] | activity change, negative = cytotoxicity [7] -13.8% | outcome [8] | Potency [9] | Potency [10] | activity change, negative = cytotoxicity [11] -5.61% | outcome [12] | caspase-3 activation [13] -0.00061% | outcome [14] | outcome [15] | outcome [16] | outcome [17] | outcome [18] | Potency [19] | outcome [20] | outcome [21] | outcome [22] | outcome [23] | Potency [24]

Reference: PubChem BioAssay (NCATS)
